This is part of a sample that, as a whole, favours compounds with a hit. Of some 83,000 tested, about 20% had one in any assay.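 Single-dose data. Exposure time 48 hours. Values below 10 considered active.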 The source made the active and inactive calls.
Tests used:
Experiment in all cases: NCI-60 one-dose screen, 48 h (100 = growth as untreated, 0 = no growth, -100 = all killed)
Details in all cases: 10 µM unless noted
HCT-15 colon = test system: HCT-15 colon
HT29 colon = test system: HT29 colon
SNB-75 CNS = test system: SNB-75 CNS
SNB-19 CNS = test system: SNB-19 CNS
PC-3 prostate = test system: PC-3 prostate
SK-MEL-5 melanoma = test system: SK-MEL-5 melanoma
UACC-62 melanoma = test system: UACC-62 melanoma
LOX IMVI melanoma = test system: LOX IMVI melanoma
SK-MEL-28 melanoma = test system: SK-MEL-28 melanoma

Measured: growth

Cn1c(=O)c(S(=O)(=O)c2ccccc2)cc2ccc3c(cnn3-c3ccc(Cl)cc3)c21
inactive: HCT-15 colon 73% | HT29 colon 79.2% | SNB-75 CNS 38.9% | SNB-19 CNS 90.1% | PC-3 prostate 79.9% | SK-MEL-5 melanoma 84.6% | UACC-62 melanoma 89.1% | LOX IMVI melanoma 78.9% | SK-MEL-28 melanoma 84.6%

COc1ccc(C(=O)C2=CC(=O)C(=O)C2)cc1OC
inactive: HCT-15 colon 96.2% | HT29 colon 98.1% | SNB-75 CNS 90.8% | SNB-19 CNS 105% | PC-3 prostate 94.5% | SK-MEL-5 melanoma 103% | LOX IMVI melanoma 101% | SK-MEL-28 melanoma 112%

CC(C)(C)CC(C)(C)N(CSc1ccc(Cl)cc1)CSc1ccc(Cl)cc1
inactive: HCT-15 colon 53.3% | HT29 colon 57.7% | SNB-75 CNS 49.6% | SNB-19 CNS 67.5% | SK-MEL-5 melanoma 54.2% | UACC-62 melanoma 57.9% | SK-MEL-28 melanoma 76.7%
active: PC-3 prostate 2.25% | LOX IMVI melanoma -34.6%

O=C(Nc1ccc(Cl)c(Cl)c1)OCn1ncc2ccc([N+](=O)[O-])cc21
inactive: HCT-15 colon 84.9% | HT29 colon 103% | SNB-75 CNS 67.8% | SNB-19 CNS 92.9% | PC-3 prostate 70.9% | SK-MEL-5 melanoma 95.7% | UACC-62 melanoma 73.6% | LOX IMVI melanoma 78.8%

CCN(C(=O)c1ccc2c3c(cccc13)C=C2)c1ccccc1
inactive: HCT-15 colon 88.7% | HT29 colon 88.8% | SNB-75 CNS 88.9% | SNB-19 CNS 93.7% | PC-3 prostate 83.7% | SK-MEL-5 melanoma 93.9% | UACC-62 melanoma 80.3% | LOX IMVI melanoma 108% | SK-MEL-28 melanoma 108%

COc1ccc(-n2ncc3c4nc(OC)c(S(=O)(=O)c5ccccc5)cc4ccc32)cc1
active: SNB-75 CNS 6.98%
inactive: HCT-15 colon 77.6% | HT29 colon 70.3% | SNB-19 CNS 64.9% | PC-3 prostate 79.4% | SK-MEL-5 melanoma 90.4% | UACC-62 melanoma 59.9% | LOX IMVI melanoma 86.1% | SK-MEL-28 melanoma 71.6%

COC1(OC)C2(Cl)C=C(c3ccccc3)C1(Cl)C(Cl)=C2Cl (stereo not given)
inactive: HCT-15 colon 119% | HT29 colon 83.5% | SNB-75 CNS 67% | SNB-19 CNS 102% | PC-3 prostate 86.2% | SK-MEL-5 melanoma 104% | UACC-62 melanoma 96.6% | LOX IMVI melanoma 90% | SK-MEL-28 melanoma 102%

COc1nc2c(cc1S(=O)(=O)c1ccccc1)CCc1c-2cnn1-c1cccc(Cl)c1
inactive: HCT-15 colon 71% | HT29 colon 54.9% | SNB-75 CNS 85.5% | SNB-19 CNS 98.2% | PC-3 prostate 64.4% | UACC-62 melanoma 71.2% | LOX IMVI melanoma 93.9% | SK-MEL-28 melanoma 86.4%

O=C1C2CC3C(CC2C(=O)[N]1[Sn]([c]1ccccc1)([c]1ccccc1)[c]1ccccc1)C1(Cl)C(Cl)=C(Cl)C3(Cl)C1(Cl)Cl (stereo not given)
active: HCT-15 colon -88% | HT29 colon -87.3% | SNB-75 CNS -84.8% | SNB-19 CNS -97.4% | PC-3 prostate -92.9% | SK-MEL-5 melanoma -93.1% | UACC-62 melanoma -95.7% | LOX IMVI melanoma -66.7% | SK-MEL-28 melanoma -94.2%

COc1nc2c(cc1S(=O)(=O)c1ccccc1)CCc1c-2cnn1-c1ccccc1Cl
inactive: HCT-15 colon 51.5% | HT29 colon 36.9% | SNB-75 CNS 50.9% | SNB-19 CNS 64.5% | PC-3 prostate 35.9% | SK-MEL-5 melanoma 68% | UACC-62 melanoma 60% | LOX IMVI melanoma 78% | SK-MEL-28 melanoma 85.2%

CCCCC(=O)N/N=C/c1cc(I)cc(I)c1O
inactive: HCT-15 colon 15.6% | HT29 colon 56.2% | SNB-75 CNS 62.8% | SNB-19 CNS 62.9% | PC-3 prostate 47% | UACC-62 melanoma 38.8% | LOX IMVI melanoma 38.9% | SK-MEL-28 melanoma 58.8%

O/N=C/c1cccs1
inactive: HCT-15 colon 98.4% | HT29 colon 107% | SNB-75 CNS 94.3% | SNB-19 CNS 107% | PC-3 prostate 101% | SK-MEL-5 melanoma 103% | UACC-62 melanoma 119% | LOX IMVI melanoma 107% | SK-MEL-28 melanoma 112%

O=[N+]([O-])c1cc2c(cc1Br)C1C(C3C2C(Cl)(Cl)C(Cl)=C(Cl)C3(Cl)Cl)C(Cl)(Cl)C(Cl)=C(Cl)C1(Cl)Cl (stereo not given)
inactive: HCT-15 colon 103% | HT29 colon 102% | SNB-75 CNS 85.8% | SNB-19 CNS 106% | PC-3 prostate 85.1% | SK-MEL-5 melanoma 102% | UACC-62 melanoma 87.1% | LOX IMVI melanoma 91.9% | SK-MEL-28 melanoma 102%

Brc1ccc(SCN(CSc2ccc(Br)cc2)Cc2ccccc2)cc1
active: LOX IMVI melanoma -15.5%
inactive: HCT-15 colon 78.8% | HT29 colon 78.9% | SNB-75 CNS 66.4% | SNB-19 CNS 84.2% | PC-3 prostate 26.4% | SK-MEL-5 melanoma 91.2% | SK-MEL-28 melanoma 101%

Cc1ccc(-c2c3c(N)c4c(nc3nc3c2c(C)nn3-c2ccccc2)CCCC4)cc1
inactive: HCT-15 colon 99.3% | HT29 colon 95.4% | SNB-75 CNS 97.2% | SNB-19 CNS 108% | PC-3 prostate 90.9% | SK-MEL-5 melanoma 104% | UACC-62 melanoma 106% | LOX IMVI melanoma 93.9% | SK-MEL-28 melanoma 99.8%

C=CC[P+](c1ccccc1)(c1ccccc1)c1ccccc1
inactive: HCT-15 colon 98.1% | HT29 colon 40% | SNB-75 CNS 63.3% | SNB-19 CNS 61.6% | PC-3 prostate 34.7% | SK-MEL-5 melanoma 33.4% | UACC-62 melanoma 42% | LOX IMVI melanoma 66.4% | SK-MEL-28 melanoma 71.8%

Cc1ccc(-c2nnc(COc3ccc(-c4nnc(N)s4)cc3)o2)cc1
inactive: HCT-15 colon 81.3% | HT29 colon 81.5% | SNB-75 CNS 94.2% | SNB-19 CNS 86% | PC-3 prostate 83.9% | UACC-62 melanoma 83.2% | LOX IMVI melanoma 26% | SK-MEL-28 melanoma 98.3%

COc1ccc(-c2c3c(N)c4c(nc3nc3c2c(C)nn3-c2ccccc2)CCCCC4)cc1
inactive: HCT-15 colon 73.9% | HT29 colon 41.4% | SNB-75 CNS 79.8% | SNB-19 CNS 93.7% | PC-3 prostate 70.4% | SK-MEL-5 melanoma 90.6% | UACC-62 melanoma 98% | LOX IMVI melanoma 90.6% | SK-MEL-28 melanoma 98%

CSc1ccc(OC(C)=O)cc1C
inactive: HCT-15 colon 95% | HT29 colon 104% | SNB-75 CNS 94.3% | SNB-19 CNS 109% | PC-3 prostate 96.6% | SK-MEL-5 melanoma 98.8% | UACC-62 melanoma 98.1% | LOX IMVI melanoma 95.5% | SK-MEL-28 melanoma 110%

CCCCCCCCCCCC(=O)[O][Sn]([CH2]CCC)([CH2]CCC)[CH2]CCC
active: HCT-15 colon -87.2% | HT29 colon -90.3% | SNB-75 CNS -100% | SNB-19 CNS -95.5% | PC-3 prostate -92.6% | SK-MEL-5 melanoma -97.8% | LOX IMVI melanoma -90.1% | SK-MEL-28 melanoma -99.1%

Cc1ccc2c(N/N=C\c3ccco3)cc(C)nc2n1
inactive: HCT-15 colon 36.6% | HT29 colon 26.6% | SNB-75 CNS 85.5% | SNB-19 CNS 87.4% | PC-3 prostate 70.5% | SK-MEL-5 melanoma 94.8% | UACC-62 melanoma 51.1% | LOX IMVI melanoma 46.5% | SK-MEL-28 melanoma 80.5%

Cc1nn(-c2ccccc2)c2nc3nc4c(c(N)c3c(-c3ccc(Cl)cc3)c12)CCCC4
inactive: HCT-15 colon 93.3% | HT29 colon 91.5% | SNB-75 CNS 101% | SNB-19 CNS 108% | PC-3 prostate 94.7% | SK-MEL-5 melanoma 101% | UACC-62 melanoma 108% | LOX IMVI melanoma 94.4% | SK-MEL-28 melanoma 97.2%

CCCCCCCCCCCCCCNc1nc(CO)ncc1-c1ccc(C(F)(F)F)cc1
inactive: HCT-15 colon 103% | HT29 colon 104% | SNB-75 CNS 74.2% | SNB-19 CNS 118% | PC-3 prostate 94.6% | SK-MEL-5 melanoma 98.5% | UACC-62 melanoma 95.5% | LOX IMVI melanoma 91.6% | SK-MEL-28 melanoma 108%

Cc1nc2cc(Nc3nc(Cl)nc(Nc4ccc(F)cc4)n3)ccc2n1Cc1ccccc1
inactive: HCT-15 colon 72.1% | HT29 colon 94.5% | SNB-75 CNS 90% | SNB-19 CNS 92.4% | PC-3 prostate 78.8% | SK-MEL-5 melanoma 92.4% | LOX IMVI melanoma 43.3% | SK-MEL-28 melanoma 106%

O=C(Nc1ccc(Cl)c(Cl)c1)NC(CO)(CO)CO
inactive: HCT-15 colon 94.9% | HT29 colon 100% | SNB-75 CNS 79.3% | SNB-19 CNS 101% | PC-3 prostate 86.3% | SK-MEL-5 melanoma 99.3% | LOX IMVI melanoma 95.2% | SK-MEL-28 melanoma 107%

Nc1nc(N)c(N=Nc2c(Br)cc(S(N)(=O)=O)cc2Br)c(N)n1
inactive: HCT-15 colon 114% | HT29 colon 115% | SNB-75 CNS 90.6% | SNB-19 CNS 97.5% | PC-3 prostate 95.1% | SK-MEL-5 melanoma 98.2% | UACC-62 melanoma 91.8% | LOX IMVI melanoma 110% | SK-MEL-28 melanoma 99.5%

Cc1nc2cc(Nc3nc(Nc4ccc(F)cc4)nc(-c4cccs4)n3)ccc2n1Cc1ccccc1
inactive: HCT-15 colon 30.3% | HT29 colon 20.5% | SNB-75 CNS 52.2% | SNB-19 CNS 66.7% | PC-3 prostate 29.4% | SK-MEL-5 melanoma 76.5% | UACC-62 melanoma 61.5% | LOX IMVI melanoma 64.8% | SK-MEL-28 melanoma 74.3%

O=C(O)CCN1CCN(c2cccc(Cl)c2)CC1
inactive: HCT-15 colon 100% | HT29 colon 99.8% | SNB-75 CNS 84% | SNB-19 CNS 103% | PC-3 prostate 101% | SK-MEL-5 melanoma 102% | UACC-62 melanoma 104% | LOX IMVI melanoma 110% | SK-MEL-28 melanoma 108%

COC(=O)[C@@H]1CCCN1C(=O)[C@@H]1CCCN1C(=O)[C@@H](Cc1c[nH]c2ccccc12)NC(=S)Nc1cc(C(F)(F)F)cc(C(F)(F)F)c1
inactive: HCT-15 colon 74.6% | HT29 colon 51.1% | SNB-75 CNS 32.7% | SNB-19 CNS 69.3% | PC-3 prostate 43.4% | UACC-62 melanoma 58.1% | LOX IMVI melanoma 23.3% | SK-MEL-28 melanoma 33.7%

CCCCCCCCCCCCSC1=CC(=O)C=CC1=O
inactive: HCT-15 colon 74.6% | HT29 colon 94.7% | SNB-75 CNS 44.9% | SNB-19 CNS 40.4% | PC-3 prostate 16.8% | SK-MEL-5 melanoma 97.5% | UACC-62 melanoma 96.4% | LOX IMVI melanoma 28.1% | SK-MEL-28 melanoma 110%
